# Shown are actives, neighbours in structure and some others; about 12% of the full set was active somewhere.
# BAZ2B inh: BAZ2B (human) inhibition. AlphaScreen BAZ2B-H3K14Ac peptide displacement. Potency, µM (titrated, usually from 114 µM), most hits filed as inhibitors. hit rate 4.4% among 360,000; further: nearly all actives have a fitted effect of over 60% in size
#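 AlphaScreen displacement: compounds (up to 110uM) incubated 30 min at room temperature with a preformed 50 nM BAZ2B/50 nM biotinylated H3K14Ac peptide complex in PBS pH 7.4 with Tween-20. Donor and acceptor beads at 10 ug/mL final added, 20 min light-protected before reading.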
# L3MBTL1 inh: blocks human L3MBTL1; Potency, µM (series often up to 57.1 µM), actives largely listed as inhibitors; AlphaScreen L3MBTL1–H3K9me1 peptide binding; Q9Y468; hit rate 0.66% among 230,000; further: nearly all actives have a fitted effect of over 60% in size
# Target sequence (Q9Y468 whole entry, looked up): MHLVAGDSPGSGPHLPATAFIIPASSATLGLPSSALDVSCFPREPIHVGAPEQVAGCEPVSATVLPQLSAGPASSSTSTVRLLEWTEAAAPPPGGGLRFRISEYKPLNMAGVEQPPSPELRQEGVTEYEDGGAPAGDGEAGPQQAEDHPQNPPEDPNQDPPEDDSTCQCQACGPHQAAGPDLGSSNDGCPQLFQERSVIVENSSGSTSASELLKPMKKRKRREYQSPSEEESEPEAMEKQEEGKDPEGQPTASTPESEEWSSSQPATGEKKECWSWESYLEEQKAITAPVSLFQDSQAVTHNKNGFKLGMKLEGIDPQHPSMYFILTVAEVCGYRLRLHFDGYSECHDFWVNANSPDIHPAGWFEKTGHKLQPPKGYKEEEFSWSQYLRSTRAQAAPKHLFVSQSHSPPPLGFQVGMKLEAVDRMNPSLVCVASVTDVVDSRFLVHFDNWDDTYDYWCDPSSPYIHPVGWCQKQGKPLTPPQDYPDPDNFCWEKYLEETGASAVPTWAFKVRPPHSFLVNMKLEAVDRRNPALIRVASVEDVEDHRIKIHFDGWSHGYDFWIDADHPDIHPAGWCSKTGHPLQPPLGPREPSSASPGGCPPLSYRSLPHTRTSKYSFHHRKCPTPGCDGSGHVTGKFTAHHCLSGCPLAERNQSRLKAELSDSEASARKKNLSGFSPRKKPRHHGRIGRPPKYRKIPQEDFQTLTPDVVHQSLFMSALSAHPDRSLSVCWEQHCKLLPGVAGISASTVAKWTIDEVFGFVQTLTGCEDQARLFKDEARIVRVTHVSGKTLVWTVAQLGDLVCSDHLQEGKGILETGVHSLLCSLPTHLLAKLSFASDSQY
#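 L3MBTL1 (50 nM) pre-complexed 30 min with biotinylated H3(1-15)K9me1 peptide (75 nM), then compounds added for 30 min at room temperature; AlphaScreen streptavidin donor/nickel chelate acceptor beads (10 ug/mL final) read after 30 min dark incubation.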
# HP1b binding inh: blocks HP1-beta chromodomain binding to methylated histone tails. P83916. AlphaScreen HP1-beta / biotin-H3K9me3 peptide binding. Potency, µM (series often up to 114 µM), most hits filed as inhibitors. hit rate 0.56% among 390,000. AID 540317; further: nearly all actives have a fitted effect of over 70% in size
#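 Compound inhibition of the preformed complex between 50 nM HP1-beta and 50 nM biotinylated H3K9me3 peptide was read by AlphaScreen. Buffer was PBS pH 7.4 with 0.01% Tween-20. Incubations ran 30 min at room temperature, with 10 ug/mL donor/acceptor beads.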
# G9a block: G9a (human) methyltransferase inhibition | Q96KQ7 | AID 504332 | Potency, µM (titrated, usually from 102 µM), hits mostly inhibitors | hit rate 8.8% among 350,000 | G9a H3K9 monomethylation, AlphaScreen, 2 h; further: nearly all actives have a fitted effect of over 75% in size
#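 Methyltransferase reactions run at room temperature for 2 h (20 nM enzyme, 500 nM biotin-H3K9 peptide, 20 uM SAM) after a 15 min compound preincubation; product detected by AlphaScreen beads and anti-H3K9me1 antibody.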
# JMJD2A Tudor inh: JMJD2A Tudor domain (human) inhibition. Potency, µM (titrated, usually from 114 µM), hits mostly inhibitors. AlphaScreen JMJD2A-Tudor / H3K4me3 peptide binding. hit rate 4.4% among 390,000. O75164; further: nearly all actives have a fitted effect of over 50% in size
# Sfp inh: blocks B. subtilis Sfp PPTase activity; Q9F4F7; Potency, µM, most hits filed as inhibitors; hit rate 3.5% among 310,000; Biochemical Sfp PPTase activity, qHTS;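 further: the enzyme is Sfp with the accession as filed and its product quenches rhodamine fluorescence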
#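 With Hepes-Na pH 7.6 buffer containing 10 mM MgCl2, Sfp (15 nM) modified BHQ-2-YbbR (12.5 uM) using rhodamine-CoA (5 uM). Two reads 30 minutes apart at 525/598 nm yielded each well's rate.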
# Hits are given with their value; n = inactive; u = inconclusive; x = no result given; [ ] = remark or other dose. The call rests on the fitted dose curve; in most records, active means well fitted curve in the direction sought with a large enough effect; inconclusive means small, poorly fitted or top-dose-only effect, or another doubt; inactive means no such curve, though single readings can be large; an effect the other way counts as inactive or inconclusive.
SMILES,BAZ2B inh,L3MBTL1 inh,HP1b binding inh,G9a block,JMJD2A Tudor inh,Sfp inh
CC1(C)CC(=O)C(Sc2ccccc2C(=O)O)=C(O)C1,n,u,n,u,25µM,n
CS(=O)(=O)N1CCc2cc(S(=O)(=O)NCc3ccccc3Cl)ccc21,n,x,n,n,u,x
COc1ccc(-n2ccnc(NCCc3ccc(S(N)(=O)=O)cc3)c2=O)cc1Cl,n,x,n,n,n,x
CC(C)(C)OC(=O)N1C=CCC1CN1C(=O)COCC1=O (stereo not drawn),x,x,n,x,n,n
COc1cc(N2CCCC2)c(OC)cc1/C=C(/C#N)c1cccc(F)c1,22µM,x,u,u,20µM,u
COc1ccc(CCC(=O)NC2CC(=O)N(c3ccc(F)cc3)C2)cc1 (stereo not drawn),n,x,n,n,n,x
Cc1ccc(-c2nc(-c3cc4cccc(OCc5ccccc5F)c4oc3=O)no2)cc1,n,x,n,n,n,x
O=C(Nc1ccc(N2CCCCC2)cc1)c1cccnc1Cl,n,x,n,50.1µM,n,n
O=C(/C=C/c1ccc2c(c1)OCO2)Nc1c(C(=O)O)[nH]c2ccccc12,u,n,n,11µM,u,n
O=C(CNC(=O)c1ccc([N+](=O)[O-])cc1)OC(C(=O)Nc1cc(C(F)(F)F)ccc1Cl)c1ccccc1 (stereo not drawn),x,x,x,x,n,x
COc1ccccc1Nc1ccc2c(O)cc(S(=O)(=O)O)cc2c1,x,x,22µM,x,20µM,x
COc1ccc(C(=O)n2nc(-c3cccnc3)nc2NCc2ccccc2)cc1OC,n,x,n,n,n,x
COc1ccc(CNC(=O)c2cnc3sc4cc(OC)ccc4n3c2=O)cc1,n,x,n,n,n,x
CC(C)OC(=O)c1c2c(n3ccccc13)C(=O)c1ccccc1C2=O,31.6µM,n,u,u,u,u
COc1ccc(NC(=O)c2cc3c([nH]c2=O)CC(c2ccccc2)CC3=O)cc1 (stereo not drawn),n,x,n,n[12.7 µM],n,x
CCCCCCCCC1=NCCc2c1[nH]c1ccccc21,u,x,n,44.7µM,22.4µM,56.2µM
CCN(CC)C(=O)c1sc2nc(-c3cccs3)cc(-c3cccs3)c2c1N,n,n,n,32µM,n,n
Cc1ccc(CNC(=O)CCC2CCCN(Cc3cccc4ncccc34)C2)o1 (stereo not drawn),n,n,n,n,n,n
NC(N)=NCCCC(NC(=O)C(N)Cc1ccc(O)cc1)C(=O)O (stereo not drawn),x,x,x,n[2.33 µM],x,n
Cc1ccc(CNC(=O)c2ccc(S(=O)(=O)N3CCCCC3)cc2)cc1,n,n,n,n,n,x
O=C(CCN1C(=O)C2C3CCC(C3)C2C1=O)OCC(=O)c1ccccc1 (stereo not drawn),n,x,n,n,n,n
O=C(CCSc1nc(-c2ccc3c(c2)OCO3)cc(C(F)(F)F)n1)NCc1ccco1,n,x,n,n,n,39.8µM
COc1cccc(CN2CCN(Cc3cc(OC)c(OC)cc3[N+](=O)[O-])CC2)c1,u,n,n,7.94µM,0.794µM,56.2µM
COC(=O)c1ccc(CSc2ccc3nnc(-c4ccc(F)cc4)n3n2)o1,x,x,n,n,n,n
O=C(O)c1ccccc1N/N=C/C1=C(N2CCOCC2)C(=C\c2ccccc2)/CC1,50.1µM,n,u,x,u,n
O=C1N[C@@H]2[C@H](CCCCC(=O)Oc3ccc([N+](=O)[O-])cc3)SC[C@H]2N1,x,x,x,x,x,n
COC(=O)c1ccc(NC(=S)NNC(=O)c2ccccc2)cc1,n,n,n,x,n,u
O=c1cc(O)nc(-c2ccc(Cl)cc2)s1,n,n,n,28.2µM,n,17.8µM
CC(C)CNC(=O)C1Nc2ccccc2C2C=CCC12 (stereo not drawn),x,x,n,x,u,x
COc1ccccc1CNC(=O)c1ccc2nc(N3CCCCC3)sc2c1,n,x,n,n,n,x

# Screening data: PubChem, National Center for Advancing Translational Sciences (NCATS)
